Laboratory results reported in PubChem BioAssay (Tox21).
Inconclusive results are not listed. Calls of active or inactive are those of the source. Unless noted, calls follow the shape of the dose curve; as a rule, active = well fitted curve in the direction sought with a large enough effect in the repeat runs; inconclusive = weak or mixed curves; inactive = no such curve, though single readings can be large; an effect the other way counts as inactive or inconclusive. Positions of bridges follow the written chain, without caps; N, C: chain ends. Non-standard residues stand in square brackets, D forms with d. Residues, ends and D or L forms follow the SMILES beside them. *: point of attachment. X2 = CC[C@H](C)CCCCC(=O)*; Dab = NCC[C@H](N)C(=O)O

What was measured:
[1] = qHTS assay for small molecules that induce genotoxicity in human embryonic kidney cells expressing luciferase-tagged ATAD5 (AID 651632); also: nearly all actives have a fitted effect of over 15% in size
How it was run: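 A rise in luciferase signal from ATAD5-tagged HEK293T cells marks genetic stress. Cells were exposed to compounds for 16 hr at 37C, 5% CO2, then luciferase was quantified after a 30 min room-temperature incubation with Amplite.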

[2] = qHTS assay for small molecule agonists of the p53 signaling pathway - cell viability (AID 651633; calls by dose curve; also: nearly all actives have a fitted effect of over 30% in size; also: potency is read from the fitted curve at half-maximal effect)
How it was run: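 p53RE-bla cells were treated with compound for 16 hours at 37 C. Cytotoxicity was then measured as CellTiter-Glo luminescence after 30 min at room temperature.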

[3] = qHTS assay for small molecules that induce genotoxicity in human embryonic kidney cells expressing luciferase-tagged ATAD5 - cell viability (AID 651634; calls by dose curve; also: nearly all actives have a fitted effect of over 25% in size; also: potency is read from the fitted curve at half-maximal effect)
How it was run: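 Cytotoxicity counter-readout: after 15.5 hr compound treatment at 37C, live-cell protease activity in ATAD5-luciferase HEK293T cells measured by CellTiter-Fluor fluorescence, 30 min development at 37C.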

[4] = qHTS assay for small molecule disruptors of the mitochondrial membrane potential - cell viability (AID 720634; calls by dose curve; also: nearly all actives have a fitted effect of over 20% in size; also: potency is read from the fitted curve at half-maximal effect)
How it was run: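 Cytotoxicity was quantified from ATP content by CellTiter-Glo luminescence in the same wells as the MMP dye read-out. HepG2 (2,000 cells/well) were plated overnight and exposed to compounds for 1 hr at 37 C.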

[5] = qHTS assay for small molecule disruptors of the mitochondrial membrane potential (AID 720635); also: potency is read from the fitted curve at half-maximal effect
How it was run: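 HepG2 cells exposed to compound 1 hr at 37C, then Mito-MPS dye 30 min. Ratio read of aggregate (540/590 nm) versus monomer (490/535 nm) fluorescence.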

[6] = qHTS assay to test for compound auto fluorescence at 590 nm (red) in HepG2 cells (AID 720674)
How it was run: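 Fluorescence at 590 nm emission following 540 nm excitation was recorded from HepG2 wells one hour after compound transfer, with DMSO-only wells as vehicle and Rose Bengal sodium equivalency as the scale.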

[7] = qHTS assay to test for compound auto fluorescence at 535 nm (green) in HepG2 cells (AID 720675)
[8] = qHTS assay to test for compound auto fluorescence at 460 nm (blue) in HEK293 cells (AID 720678); also: potency is read from the fitted curve at half-maximal effect
How it was run: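 Intrinsic compound fluorescence is recorded in live HEK293 cultures after overnight incubation at 37C, 5% CO2, using excitation 405 nm and emission 460 nm. Values are referenced to triamterene.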

[9] = qHTS assay to test for compound auto fluorescence at 590 nm (red) in HEK293 cells (AID 720679)
How it was run: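 Red autofluorescence, HEK293 cells: 2,000 cells/well; attach 4-5 hr 37C; add 23 nL cpd or DMSO; incubate o/n 37C 5% CO2; read Ex540/Em590; Rose Bengal sodium reference.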

[10] = qHTS assay to test for compound auto fluorescence at 535 nm (green) in HEK293 cells (AID 720680)
[11] = qHTS assay to test for compound auto fluorescence at 460 nm (blue) in HEK293 cell free culture (AID 720681); also: potency is read from the fitted curve at half-maximal effect
How it was run: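 Compounds were added to cell-free DMEM with 10% FBS and fluorescence read directly. The blue channel used 405 nm excitation and 460 nm emission, with triamterene as the reference fluorophore.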

[12] = qHTS assay to test for compound auto fluorescence at 535 nm (green) in HEK293 cell free culture (AID 720682)
How it was run: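 Steps: dispense DMEM/10% FBS into empty wells; pin in compound or DMSO; measure fluorescence at 485/535 nm. Values are fluorescein equivalents.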

[13] = qHTS assay to test for compound auto fluorescence at 590 nm (red) in HEK293 cell free culture (AID 720683)
How it was run: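 Cell-free wells of DMEM with 10% FBS received compound, and intrinsic fluorescence was read at excitation/emission 540/590 nm. Values expressed as equivalence to Rose Bengal sodium.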

[14] = qHTS assay to test for compound auto fluorescence at 590 nm (red) in HepG2 cell free culture (AID 720684)
How it was run: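 Rose Bengal sodium served as the reference for red signal. Test compounds were dispensed into serum-containing MEM (10% FBS) without cells, and plates were read at 540/590 nm.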

[15] = qHTS assay to test for compound auto fluorescence at 535 nm (green) in HepG2 cell free culture (AID 720686)
[16] = qHTS assay to test for compound auto fluorescence at 460 nm (blue) in HepG2 cells (AID 720687)
How it was run: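 HepG2 cells in MEM with 10% FBS, attached overnight at 37 C, were exposed to compound or DMSO for 1 hr at 37 C, 5% CO2. Blue fluorescence was read at 405/460 nm, with triamterene as reference fluorophore.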

[17] = qHTS assay to test for compound auto fluorescence at 460 nm (blue) in HepG2 cell free culture (AID 720685)
How it was run: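 Cell-free plates of MEM plus 10% FBS received 23 nL compound or DMSO vehicle; blue-channel (405/460 nm) intensity scored against triamterene as reference fluorophore.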

[18] = biological target: Glucocorticoid receptor (Homo sapiens) (UniProt P04150); assay: qHTS assay to identify small molecule agonists of the glucocorticoid receptor (GR) signaling pathway (AID 720691; active = well fitted activation curve with a large enough effect in the signal ratio in the repeat runs, not every such curve was filed as active; the % refers to the signal ratio); details: GR-bla HeLa, beta-lactamase reporter ratio, 18 h; activation: at 62.4 µM (top of the series)
Sequence of Glucocorticoid receptor (Homo sapiens) (P04150 whole entry, looked up): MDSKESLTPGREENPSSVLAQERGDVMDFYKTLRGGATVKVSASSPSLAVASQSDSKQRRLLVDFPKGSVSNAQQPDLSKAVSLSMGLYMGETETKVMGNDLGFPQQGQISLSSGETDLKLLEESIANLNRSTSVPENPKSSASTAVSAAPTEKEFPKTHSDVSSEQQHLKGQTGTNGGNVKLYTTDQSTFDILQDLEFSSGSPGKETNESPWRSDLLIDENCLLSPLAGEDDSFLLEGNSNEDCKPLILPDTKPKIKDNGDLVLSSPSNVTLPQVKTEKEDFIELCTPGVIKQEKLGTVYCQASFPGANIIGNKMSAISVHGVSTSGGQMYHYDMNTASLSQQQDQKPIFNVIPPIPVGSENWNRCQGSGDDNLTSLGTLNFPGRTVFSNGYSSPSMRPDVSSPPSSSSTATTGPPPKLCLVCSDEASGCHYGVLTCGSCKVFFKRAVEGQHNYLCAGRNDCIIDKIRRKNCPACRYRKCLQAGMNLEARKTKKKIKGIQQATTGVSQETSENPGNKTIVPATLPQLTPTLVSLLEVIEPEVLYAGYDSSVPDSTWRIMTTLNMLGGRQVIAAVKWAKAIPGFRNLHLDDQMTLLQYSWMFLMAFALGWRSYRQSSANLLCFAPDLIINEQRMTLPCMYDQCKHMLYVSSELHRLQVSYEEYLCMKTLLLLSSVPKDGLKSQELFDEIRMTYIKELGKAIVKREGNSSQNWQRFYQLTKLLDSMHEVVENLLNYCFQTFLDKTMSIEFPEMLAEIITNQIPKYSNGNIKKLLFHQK
How it was run: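 Agonist-mode qHTS in HeLa cells stably expressing a glucocorticoid-response-element beta-lactamase reporter. Fluorescence intensity read with FRET substrate (2 h, room temperature) after 18 h compound treatment at 37 C.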

[19] = biological target: Glucocorticoid receptor (Homo sapiens) (UniProt P04150); assay: qHTS assay to identify small molecule antagonists of the glucocorticoid receptor (GR) signaling pathway (AID 720692; active = well fitted inhibition curve with a large enough effect in the signal ratio in the repeat runs, not every such curve was filed as active; the % refers to the signal ratio)
How it was run: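 Inhibition of dexamethasone-driven (5 nM final) beta-lactamase expression was measured in GRE-reporter HeLa cells over 18 h at 37C. Fluorescence was read after 2 h with the B/G FRET substrate at room temperature.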

Measured: Potency
Tags tell the direction and shape of the fitted curve or compound fluorescence and quenching.

CCNC(=O)[C@@H]1CCCN1C(=O)[C@H](CCCN=C(N)N)NC(=O)[C@H](CC(C)C)NC(=O)[C@@H](Cc1c[nH]c2ccccc12)NC(=O)[C@H](Cc1ccc(O)cc1)NC(=O)[C@H](CO)NC(=O)[C@H](Cc1c[nH]c2ccccc12)NC(=O)[C@H](Cc1cnc[nH]1)NC(=O)[C@@H]1CCC(=O)N1
active: [2] 8.41 µM | [3] 8.41 µM | [4] 29.8 µM | [5] 27.8 µM
not listed: [17] | [18] | [19]
inactive: all other assays above

c1ccc2cc(C3=NCCN3)ccc2c1
inactive: all assays above

CCCCCCCCCCCC(=O)OC[C@@H](O)C1OC[C@H](O)[C@H]1O (stereo not given in full)
inactive: all assays above

O=C(O)COc1ccc(CCNS(=O)(=O)c2ccccc2)s1
inactive: all assays above

O=C(O)[C@H](CC(=O)N1C[C@H]2CCCC[C@H]2C1)Cc1ccccc1
inactive: all assays above

COc1ccc2cc([C@H](C)CO)ccc2c1
inactive: all assays above

C[C@H](O)[C@H](O)[C@H]1CNc2nc(N)[nH]c(=O)c2N1
active: [8] 12.6 µM [fluorescent] | [11] 12.6 µM
not listed: [16] | [17]
inactive: all other assays above

Cc1ccc(C2(O)CCN(CCCC(=O)c3ccc(F)cc3)CC2)cc1
not listed: [13] | [18] | [19]
inactive: all other assays above

Cc1c(Cl)cccc1Nc1ncccc1C(=O)O
active: [5] 13.3 µM
not listed: [14] | [17] | [18] | [19]
inactive: all other assays above

CC[C@H](C)CCCCC(=O)N[C@@H](CCN)C(=O)N[C@H](C(=O)N[C@@H](CCN)C(=O)N[C@H]1CCNC(=O)[C@@H]([C@H](C)O)NC(=O)[C@H](CCN)NC(=O)[C@H](CCN)NC(=O)[C@H](CC(C)C)NC(=O)[C@@H](CC(C)C)NC(=O)[C@H](CCN)NC1=O)[C@@H](C)O (X2-[Dab]T[Dab][Dab][Dab][dL]L[Dab][Dab][dT]; lactam 4-C)
not listed: [17]
inactive: all other assays above

CCCC(CCC)C(N)=O
inactive: all assays above

NC[C@@H]1O[C@H](O[C@H]2[C@@H](O)[C@H](O[C@@H]3[C@@H](O)[C@H](N)C[C@H](N)[C@H]3O[C@H]3O[C@H](CO)[C@@H](O)[C@H](O)[C@H]3N)O[C@@H]2CO)[C@H](N)[C@@H](O)[C@@H]1O
inactive: all assays above
